Most compounds without a hit are left out; they make up all but 2.4% or so of the library.
Pol kappa inh-1 – blocks human DNA polymerase kappa activity | Q9UBT6 | purified Pol kappa, fluorescent DNA synthesis assay, 10 min | Potency, µM (highest dose often 107 µM), inactives show at the top dose activity, negative = inhibition, hits mostly inhibitors | actives 0.53% (n = 400,000); note: potency is the fitted concentration of half-maximal effect; % is set by controls: 0 for no effect and ±100 for the full control effect
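Readout: fluorescence, taken kinetically at 0 and 10 min. Conditions: 10 nM Pol kappa, 15 min RT compound preincubation, 50 nM substrate final. Controls: enzyme-free buffer wells.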
FEN1 inh – inhibitors of human flap endonuclease 1; Potency, µM (highest dose often 114 µM), without a hit: at the highest dose activity change, negative = inhibition, most hits filed as inhibitors; actives 0.35% (n = 390,000); Recombinant FEN1 flap cleavage, fluorescence, 15 min; P39748; note: potency is the fitted concentration of half-maximal effect; % is set by controls: 0 for no effect and ±100 for the full control effect; nearly all actives have a fitted effect of over 65% in size
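With each library titrated from low to high concentration, compounds met 10 nM FEN1 for 15 min at room temperature before 50 nM substrate was added; readings at 0 and 15 min fed four-parameter Hill curve fits.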
Pol beta inh – blocks human DNA polymerase beta activity; P06746; Pol beta primer extension/strand displacement, fluorescence kinetic; Potency, µM (highest dose often 114 µM), inactives show at the highest dose activity change, negative = inhibition, most hits filed as inhibitors; actives 1.3% (n = 340,000); AID 485314; note: potency is the fitted concentration of half-maximal effect; % is set by controls: 0 for no effect and ±100 for the full control effect
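Enzyme-only controls used 10 nM Pol beta; buffer lacking enzyme served as negative control. Compound preincubated 15 min, then 50 nM substrate added; 0 and 10 min reads at room temperature.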
Pol eta inh-1 – blocks human DNA polymerase eta activity. recombinant Pol eta, fluorescent DNA replication assay. Potency, µM (doses to about 114 µM), inactives show top-dose activity change, negative = inhibition, hits mostly inhibitors. actives 1.2% (n = 390,000). AID 588591; note: potency is the fitted concentration of half-maximal effect; % is set by controls: 0 for no effect and ±100 for the full control effect
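Pol eta at 10 nM preincubated with compounds 15 min at room temperature; reaction started with fluorescent substrate (50 nM final) and read kinetically at 0 and 10 min.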
TDP1 block – blocks human tyrosyl-DNA phosphodiesterase 1. recombinant TDP1, AlphaScreen DNA substrate cleavage. Potency, µM (top dose mostly 130 µM), for the others: at the highest dose activity change, negative = inhibition, actives largely listed as inhibitors. actives 0.28% (n = 350,000). AID 485290; note: potency is the fitted concentration of half-maximal effect; % is set by controls: 0 for no effect and ±100 for the full control effect; nearly all actives have a fitted effect of over 40% in size
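Here, a 5' biotin and 3' phosphotyrosine-FITC DNA oligonucleotide reports Tdp1 activity: intact substrate bridges AlphaScreen beads, while cleavage leaves a 3' phosphate and drops signal. All incubations at room temperature.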
Pol iota inh – inhibitors of human DNA polymerase iota; Potency, µM (top dose mostly 115 µM), for the others: top-dose activity, negative = inhibition, most hits filed as inhibitors; AID 588590; actives 1% (n = 390,000); Pol iota fluorescent replication assay, 10 min; note: potency is the fitted concentration of half-maximal effect
Target sequence (Q9UNA4 whole entry, looked up): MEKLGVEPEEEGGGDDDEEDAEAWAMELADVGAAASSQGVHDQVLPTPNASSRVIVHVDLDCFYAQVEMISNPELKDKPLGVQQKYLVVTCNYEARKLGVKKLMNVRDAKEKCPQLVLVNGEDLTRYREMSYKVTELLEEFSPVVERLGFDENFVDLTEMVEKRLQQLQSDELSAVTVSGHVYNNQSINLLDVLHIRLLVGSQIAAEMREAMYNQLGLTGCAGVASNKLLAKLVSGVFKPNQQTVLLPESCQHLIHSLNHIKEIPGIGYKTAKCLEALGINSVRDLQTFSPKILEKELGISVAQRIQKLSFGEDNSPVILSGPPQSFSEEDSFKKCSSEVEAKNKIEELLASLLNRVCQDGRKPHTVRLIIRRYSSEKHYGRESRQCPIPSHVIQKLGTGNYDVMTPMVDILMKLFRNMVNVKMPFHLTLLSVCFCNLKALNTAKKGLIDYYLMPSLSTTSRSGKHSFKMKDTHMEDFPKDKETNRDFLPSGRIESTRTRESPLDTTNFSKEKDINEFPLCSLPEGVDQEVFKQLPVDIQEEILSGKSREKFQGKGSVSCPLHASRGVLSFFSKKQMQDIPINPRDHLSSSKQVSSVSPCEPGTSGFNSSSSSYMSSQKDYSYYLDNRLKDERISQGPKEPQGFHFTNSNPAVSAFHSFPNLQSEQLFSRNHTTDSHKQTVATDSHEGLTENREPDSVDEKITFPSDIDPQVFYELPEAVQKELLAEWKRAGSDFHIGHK
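Fluorescent replication assay read twice, at 0 min and 10 min after adding 50 nM (final) substrate. Enzyme (10 nM) and compounds were first incubated 15 min at room temperature; enzyme-free buffer wells were negative controls.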
TbPGK inh – blocks T. brucei phosphoglycerate kinase; shares compounds with Pol kappa inh-1; TbPGK coupled GAPDH assay, Kinase-Glo luminescence; Potency, µM (doses to about 57.5 µM), without a hit: top-dose activity change, negative = inhibition, usual class: inhibitors; actives 79% (n = 500); note: potency is the fitted concentration of half-maximal effect; % is set by controls: 0 for no effect and ±100 for the full control effect; nearly all actives have a fitted effect of over 65% in size
POLI cherry-pick – Confirm cherry-picked inhibitors of human polymerase iota; shares compounds with Pol kappa inh-1; Pol iota primer extension, TAMRA/BHQ fluorescence; Potency, µM, usual class: inhibitors; actives 77% (n = 1,500); AID 720496; note: potency is the fitted concentration of half-maximal effect
GALK confirm – confirmation of human galactokinase (GALK) inhibitors; AID 2015; purified GALK, Kinase-Glo ATP depletion luminescence; actives 70% (n = 150); shares compounds with Pol eta inh-1; Potency, µM (titrated, usually from 115 µM), inactives show top-dose activity, negative = inhibition, hits mostly inhibitors
Redox cycling – redox cycling activity in phenol red-HRP assay; shares compounds with Pol eta inh-1; Phenol red-HRP H2O2 redox cycling, absorbance 600 nm; Potency, µM (doses to about 115 µM), for the others: at the highest dose activity change, negative = H2O2 signal, hits mostly inhibitors; actives 40% (n = 150)
HEK293 tox – HEK-293 cytotoxicity, GALK inhibitor secondary | shares compounds with Pol eta inh-1 | HEK-293 viability, ATP luminescence (CellTiter-Glo), 24/48 h | Potency, µM (doses to about 46.1 µM), inactives show at the top dose activity change, negative = cytotoxicity, actives largely listed as inhibitors | actives 10% (n = 170) | AID 2547; note: potency is the fitted concentration of half-maximal effect; % is set by controls: 0 for no effect and ±100 for the full control effect
Pol kappa inh-2 – Pol kappa (human) inhibition, cherry-pick confirmation | shares compounds with Pol eta inh-1 | purified Pol-kappa, fluorescent strand-displacement substrate | Potency, µM, most hits filed as inhibitors | AID 720501 | actives 76% (n = 920); note: potency is the fitted concentration of half-maximal effect
Pol eta inh-2 – confirmation of human DNA polymerase eta inhibitors; actives 64% (n = 2,600); AID 720502; Pol eta primer extension, TAMRA/BHQ fluorescence, 10 min; Potency, µM, most hits filed as inhibitors; shares compounds with Pol eta inh-1; note: potency is the fitted concentration of half-maximal effect
* = called active by the depositor; [ ] = another dose, or the depositor's remark. Calls come from the whole dose curve; as a rule, active = well fitted curve in the direction sought with a large enough effect; inconclusive = small, poorly fitted or top-dose-only effect, or another doubt; inactive = no such curve, though single readings can be large; an effect the other way counts as inactive or inconclusive.

`O=C1C=C(N2CCOCC2)c2ccccc2C1=O` gave Pol kappa inh-1 -8%, FEN1 inh -18%, Pol beta inh -11%, Pol eta inh-1 5.6µM*, Pol iota inh 1.8µM*, POLI cherry-pick 17*, GALK confirm 8.4µM*, Redox cycling 4.7µM*, HEK293 tox 14µM* and Pol eta inh-2 7.6*.
`O=C(/C=C/c1c(Cl)cccc1Cl)N1CCOCC1` gave Pol kappa inh-1 -13%, FEN1 inh 21%, Pol beta inh 28%, Pol eta inh-1 -4% and Pol iota inh 19%.
For Cc1ccc[n+](-c2nc([O-])sc2C=O)c1 the results were Pol kappa inh-1 inconclusive, FEN1 inh -13%, Pol beta inh inconclusive, Pol eta inh-1 22µM*, TDP1 block 28µM*, Pol iota inh inconclusive, POLI cherry-pick inconclusive and Pol eta inh-2 inconclusive.
`Cc1ccccc1N=Cc1cc2c(cc1[N+](=O)[O-])OCO2` gave Pol kappa inh-1 -11%, FEN1 inh -1%, Pol beta inh 11%, Pol eta inh-1 -15%, TDP1 block 6% and Pol iota inh 31%.
Cc1cc(C(=O)NCc2ccc(C(=O)O)o2)c(C)o1 was read as Pol kappa inh-1 32µM*, FEN1 inh 1%, Pol beta inh 28µM*, Pol eta inh-1 4µM*, TDP1 block -3%, Pol iota inh 20µM*, TbPGK inh inconclusive, POLI cherry-pick 27* and Pol eta inh-2 6.7*.
Screening COc1cc(/C=C2/C(=N)N3C(=NC2=O)SN=C3S(C)(=O)=O)ccc1OS(=O)(=O)c1ccc(C)cc1 returned Pol kappa inh-1 -28%, FEN1 inh -20%, Pol beta inh inconclusive, Pol eta inh-1 79µM*, TDP1 block 2%, Pol iota inh inconclusive, POLI cherry-pick inconclusive and Pol eta inh-2 30*.
Screening COc1ccc(CCNC(=O)CN(c2ccccc2)S(=O)(=O)N(C)C)cc1 returned Pol kappa inh-1 6%, FEN1 inh 10%, Pol beta inh 2%, Pol eta inh-1 -6%, TDP1 block -2% and Pol iota inh 19%.
Screening O=C(O)COc1ccc2c(c1)O/C(=C\c1ccco1)C2=O returned Pol kappa inh-1 79µM*, FEN1 inh inconclusive, Pol beta inh 32µM*, Pol eta inh-1 5µM*, Pol iota inh 11µM*, POLI cherry-pick 27*, Pol kappa inh-2 6.7* and Pol eta inh-2 30*.
CCOC(=O)C1CCCN(C(=O)c2cc(-c3ccco3)nc3ccccc23)C1 (stereo not given) was read as Pol kappa inh-1 22µM*, FEN1 inh 56µM*, Pol eta inh-1 3.2µM*, Pol iota inh 3.5µM*, TbPGK inh 10µM*, POLI cherry-pick 19*, Pol kappa inh-2 9.5* and Pol eta inh-2 19*.
Screening C=C1C=C(C(F)F)n2ncc(C(=O)NCc3ccccc3)c2N1 returned Pol kappa inh-1 13%, FEN1 inh -4% and Pol iota inh 19%.
Screening O=C(O)c1ccc(N/N=C/C=C/c2ccc([N+](=O)[O-])o2)cc1 returned Pol kappa inh-1 79µM*, FEN1 inh inconclusive, Pol beta inh 3.2µM*, Pol eta inh-1 22µM*, TDP1 block -14%, Pol iota inh 8.9µM*, TbPGK inh 16µM*, POLI cherry-pick 38* and Pol eta inh-2 27*.
CC[C@H](C)[C@H](NC(=O)[C@@H](NC(=O)[C@@H](NC(=O)[C@H](CCC(=O)O)NC(=O)[C@H](CCC(=O)O)NC(=O)[C@H](CCC(=O)O)NC(=O)[C@H](C)NC(=O)[C@@H](N)CC(C)C)C(C)C)C(C)C)C(=O)N[C@@H](CCCNC(=N)N)C(=O)N[C@@H](CO)C(=O)N[C@@H](C)C(=O)N[C@@H](CC(N)=O)C(=O)N[C@@H](Cc1ccccc1)C(=O)N[C@H](C(=O)N[C@@H](CC(=O)O)C(=O)N[C@@H](CC(N)=O)C(=O)O)[C@@H](C)O was read as Pol kappa inh-1 21%[60.1 µM] and TDP1 block 5%.
`O=C(O)c1cc(-c2ccc(/C=C3\NC(=O)N(c4ccc(Cl)cc4)C3=O)o2)ccc1Cl` gave Pol kappa inh-1 10µM*, FEN1 inh inconclusive, Pol beta inh 6.3µM*, Pol eta inh-1 3.5µM*, TDP1 block 6.3µM*, Pol iota inh 10µM*, TbPGK inh 21µM*, POLI cherry-pick 21*, Pol kappa inh-2 17* and Pol eta inh-2 5.4*.
`CCOc1ccc(NS(=O)(=O)c2ccc3[nH]cc(C(=O)N(C)Cc4ccccc4)c(=O)c3c2)cc1` gave Pol kappa inh-1 -17%[60.1 µM], FEN1 inh -1%, Pol beta inh 5%, Pol eta inh-1 -3%, TDP1 block 0% and Pol iota inh inconclusive.
Screening CSCC[C@@H]1NC(=O)[C@@H](NC(=O)[C@H](CCCNC(=N)N)NC(=O)[C@H](CC(C)C)NC(=O)[C@H](CCSC)NC(=O)[C@H](CC(=O)O)NC(=O)[C@H](Cc2ccccc2)NC(=O)[C@@H](N)CC(=O)O)CSSC[C@@H](C(=O)N[C@@H](Cc2c[nH]c3ccccc23)C(=O)N[C@@H](CCC(N)=O)C(=O)N[C@@H](Cc2ccc(O)cc2)C(=O)O)NC(=O)[C@@H]2CCCN2C(=O)[C@H](CCCNC(=N)N)NC(=O)[C@H](Cc2ccccc2)NC(=O)[C@H](C(C)C)NC(=O)[C@H](CCCNC(=N)N)NC(=O)CNC(=O)[C@H](CC(C)C)NC1=O returned Pol kappa inh-1 -13%[12 µM] and TDP1 block 11%.
For CC(C)CCNC(=O)c1ccc(Cn2c(=S)[nH]c3ccccc3c2=O)cc1 the results were Pol kappa inh-1 0%, FEN1 inh -15%, Pol beta inh inconclusive, Pol eta inh-1 inconclusive, Pol iota inh inconclusive and POLI cherry-pick inconclusive.

Source: PubChem
